From PubChem BioAssay
POLI inh = DNA polymerase iota (human) inhibition; Pol iota fluorescent replication assay, 10 min; Potency, µM (highest dose often 115 µM), for the others: at the highest dose activity, negative = inhibition, actives largely listed as inhibitors; actives 1% (n = 390,000); AID 588590; also: potency is read from the fitted curve at half-maximal effect
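Pol iota at 10 nM preincubated 15 min with compounds at room temperature; reaction started with fluorescent substrate, 50 nM final. Fluorescence read kinetically at 0 and 10 min; buffer-only wells as negative control.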
WRN helicase inh = WRN helicase (human) inhibition; Q14191; WRN helicase unwinding, fluorescent forked duplex, kinetic; Potency, µM (series often up to 114 µM), without a hit: at the top dose activity change, negative = inhibition, usual class: inhibitors; actives 0.46% (n = 360,000); AID 651768; also: potency is read from the fitted curve at half-maximal effect; % is scaled to controls: 0 for no effect and ±100 for the full control effect; nearly all actives have a fitted effect of over 55% in size
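Fluorescence dequenching readout, ex 525 nm/em 598 nm, kinetic mode: forked duplex DNA (100 nM final) with adjacent fluorophore and quencher unwound by WRN (20 nM final) with 2 mM ATP. Compound preincubation 15 min, room temperature.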
Pol beta inh = inhibitors of human DNA polymerase beta | Pol beta primer extension/strand displacement, fluorescence kinetic | Potency, µM (series often up to 114 µM), without a hit: at the top dose activity change, negative = inhibition, hits mostly inhibitors | actives 1.3% (n = 340,000) | AID 485314; also: potency is read from the fitted curve at half-maximal effect; % is scaled to controls: 0 for no effect and ±100 for the full control effect
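Values derive from four-parameter Hill fits of normalized kinetic data: reads at 0 and 10 min following addition of 50 nM substrate to 10 nM Pol beta preincubated 15 min with compound.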
Pol kappa inh = blocks human DNA polymerase kappa activity. Q9UBT6. purified Pol kappa, fluorescent DNA synthesis assay, 10 min. Potency, µM (titrated, usually from 107 µM), inactives show at the top dose activity, negative = inhibition, hits mostly inhibitors. actives 0.53% (n = 400,000); also: potency is read from the fitted curve at half-maximal effect; % is scaled to controls: 0 for no effect and ±100 for the full control effect
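Here, compound and 10 nM enzyme are combined for 15 min at room temperature; adding 50 nM substrate (final) starts DNA synthesis, tracked by fluorescence at 0 and 10 min against buffer-only wells.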
PI5P4K alpha inh = PI5P4K alpha (human) kinase inhibition; PI5P4Kalpha enzyme, ADP-Glo luminescence, 60 min; hits give low values; max response, %; actives 1.2% (n = 330,000); AID 652105; active = max response of -50% or lower; inconclusive = between -30% and -50%; inactive = -30% or higher; also: value at the top dose of about 77 µM; % is scaled to controls: 0 for no effect and ±100 for the full control effect
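Luminescence from ADP-Glo served as readout of PI5P4Kalpha activity in a qHTS format. Reaction: enzyme, substrate, compound, ATP at 5 microM final, 60 min at RT.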
Pol eta inh = inhibitors of human DNA polymerase eta; Q9Y253; recombinant Pol eta, fluorescent DNA replication assay; Potency, µM (top dose mostly 114 µM), without a hit: top-dose activity change, negative = inhibition, most hits filed as inhibitors; actives 1.2% (n = 390,000); also: potency is read from the fitted curve at half-maximal effect; % is scaled to controls: 0 for no effect and ±100 for the full control effect
Target sequence (Q9Y253 whole entry, looked up): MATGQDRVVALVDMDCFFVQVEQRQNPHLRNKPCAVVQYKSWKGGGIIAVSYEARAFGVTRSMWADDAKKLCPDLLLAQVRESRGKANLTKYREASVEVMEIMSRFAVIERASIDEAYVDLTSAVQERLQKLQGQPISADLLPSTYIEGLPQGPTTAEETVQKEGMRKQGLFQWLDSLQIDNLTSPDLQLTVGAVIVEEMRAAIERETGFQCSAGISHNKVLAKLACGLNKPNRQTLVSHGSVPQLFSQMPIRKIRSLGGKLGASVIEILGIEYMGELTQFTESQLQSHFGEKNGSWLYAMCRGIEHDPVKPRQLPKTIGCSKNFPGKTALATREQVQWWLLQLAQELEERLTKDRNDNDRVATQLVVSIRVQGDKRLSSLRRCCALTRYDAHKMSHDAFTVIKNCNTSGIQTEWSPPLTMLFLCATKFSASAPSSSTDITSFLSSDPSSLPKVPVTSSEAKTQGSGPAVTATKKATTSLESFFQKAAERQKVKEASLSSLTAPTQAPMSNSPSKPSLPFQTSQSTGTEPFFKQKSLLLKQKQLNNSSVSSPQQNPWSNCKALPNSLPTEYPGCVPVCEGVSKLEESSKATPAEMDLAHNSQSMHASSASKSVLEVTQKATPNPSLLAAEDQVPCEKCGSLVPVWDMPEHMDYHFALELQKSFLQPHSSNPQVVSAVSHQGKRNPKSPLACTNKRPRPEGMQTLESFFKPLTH
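Fluorescent replication assay: 50 nM final substrate added after a 15 min room-temperature compound preincubation with 10 nM enzyme. Signal taken at 0 min and again at 10 min.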
Numbers without * were called inactive; u = inconclusive; x = no result given; [ ] = dose if it differs, or a comment. The list is not random: actives were taken first. Their share in the collection is about 2.8%. Unless noted, calls follow the shape of the dose curve; as a rule, active = well fitted curve in the direction sought with a large enough effect; inconclusive = small, poorly fitted or top-dose-only effect, or another doubt; inactive = no such curve, though single readings can be large; an effect the other way counts as inactive or inconclusive.

SMILES	POLI inh	WRN helicase inh	Pol beta inh	Pol kappa inh	PI5P4K alpha inh	Pol eta inh
Cc1ccc(NC(=O)CN2C(=O)S/C(=C\c3ccc(C(=O)O)cc3)C2=O)cc1	-5%	1%	39%	-3%	-5	7%
S=c1[nH]nc2ccccn12	-17%	6%	x	1%	-85*	3%
COCc1cc(O)c(O)c(O)c1-c1c(COC)cc(O)c(O)c1O	2.8µM*	x	x	0.21µM*	x	x
CCOC(=O)/C=C1/SCC(=O)N1Cc1ccc(Br)cc1	-14%	5%	x	-4%	5	-10%
c1ccc2c(c1)sc[n+]2CCC1CCCCC1	17%	x	x	13%	x	x
NC(=O)c1ccsc1NC(=O)c1ccc(N2CCCC2=O)cc1	u	-2%[11.6 µM]	32µM*	u	-11	25µM*
CC1=Nc2ccccc2/C1=C/c1nc(-c2ccc(C)s2)oc1O	-2%	19%	3%	-2%	8	-2%
Nc1nc(Nc2ccccc2)nc(NC2CCCCC2)c1[N+](=O)[O-]	-27%	79µM*	-22%	-15%	-12	-17%
O=C(Nc1ccccc1)c1ccc2nc(-c3ccco3)c(-c3ccco3)nc2c1	40µM*	40µM*	20µM*	45µM*	x	u
Clc1ncc(C#Cc2ccccc2)c2ncncc12	u	x	x	-3%	x	x
COc1cc(C(c2c(C)[nH][nH]c2=O)c2c(C)[nH][nH]c2=O)cc([N+](=O)[O-])c1O	u	-31%	-2%	-4%	-60*	-9%
CCOC(=O)c1[nH]c(C)c(CCC(=O)N2CCN(c3cccc(C)c3C)CC2)c1C	17%	x	1%	0%[60.1 µM]	x	-27%
CC1=NN(c2ccccc2)C(=O)/C1=C/C=C/C=C/N(C)C	45µM*	u	u	u	u	-25%
CCOC(=O)c1ccc(NC(=O)c2ccc(CN3C(=O)CCn4nc(C)cc43)cc2)cc1	20%	x	1%	3%	x	-2%
CCOc1cc(CNc2ccc(O)cc2)cc(Br)c1OCc1ccccc1F	-101%	-36%	-14%	-4%	4	-24%
Cc1ccc(-n2c(=S)[nH]c3sc4c(c3c2=O)CCc2ccccc2-4)cc1	26%	-4%	15%[57.1 µM]	-4%	-18	-12%
CCCCC1=CC2=C(c3ccco3)C(=O)C(C)(OC(=O)c3ccc(OC)cc3)C(=O)C2=CN1Cc1ccco1 (centres undefined)	4µM*	0%	10µM*	50µM*	-18	-15%
COc1ccc(C2=Nn3c(nnc3-c3ccccc3F)SC2)cc1OC1CCOC1 (centres undefined)	-18%	x	x	u	x	-7%
O=c1c(S(=O)(=O)c2ccc(Cl)cc2)cn(Cc2ccc(F)cc2)c2ccc(F)cc12	79µM*	x	7%	u	x	-21%
CCOc1ccc2c(c1)c(=O)c(C(=O)c1ccc(C)cc1)cn2Cc1ccccc1OC	11%	x	0%	-14%	x	-11%
CC(=O)[C@]1(O)Cc2c(O)c3c(c(O)c2[C@@H](O[C@H]2C[C@H](N)[C@H](O)[C@H](C)O2)C1)C(=O)c1ccccc1C3=O	7.9µM*	32µM*	14µM*	27µM*	8	14µM*
S=c1[nH]cc(-c2ccccc2)[nH]1	38%	-9%	6%	2%	2	-12%
CCc1cc(OCCCSc2nc(C)cc(=O)[nH]2)ccc1Cl	3%	5%	u	-2%	x	-20%
COc1cccc(N2CCN(C(=O)c3ccc4nc[nH]c4c3)CC2)c1	u	-11%[11.6 µM]	29%	-16%	-28	89µM*
COc1ccccc1CNC(=O)C1CCN(S(=O)(=O)c2ccc3c(c2)CCCN3C(C)=O)CC1	8%	x	-2%	-7%[60.1 µM]	x	-23%
SMILES	POLI inh	WRN helicase inh	Pol beta inh	Pol kappa inh	PI5P4K alpha inh	Pol eta inh
COc1ccc(NC(=O)c2ccc(Cl)nc2)cc1S(=O)(=O)N1CCOCC1	u	0%	x	-14%	-5	-13%
O=C(NCCO)Nc1ccc2nsnc2c1	5%	7%	24%	-8%	-3	5%
O=C1C=CC(=Nc2ccc3c(c2)C(=O)c2ccccc2-3)O1	-15%	-21%	x	-11%	-58*	u
CCOC(=O)Cn1c(=O)n(CC2CCCO2)c2nc(-c3cc(OC)ccc3OC)nc(C(N)=O)c21 (centres undefined)	42%	x	13%	-14%[60.1 µM]	x	-5%
CN1CCc2cc3c(c4c2[C@H]1[C@H](O)c1ccccc1-4)OCO3	u	13%	45µM*	u	7	-24%
O=C(NCCO)c1ccc(CSc2nc3ccccc3[nH]2)cc1	21%	-21%[57.1 µM]	32%	-3%	-2	-11%
CC(NC(=O)COc1ccc(/C=N/NC(=O)C(=O)Nc2ccccc2Br)cc1)c1ccccc1 (centres undefined)	u	-16%	32µM*	9%	12	u
Cc1ncc(CN2CCCC(C(=O)Nc3ccc(-c4ccco4)cc3)C2)cn1 (centres undefined)	32µM*	-30%	-2%	u	-1	u
COc1ccc(/C=C/C(=O)NCCSCc2ccco2)cc1OC	71µM*	-23%[57.1 µM]	-14%	-40%	-2	-29%
COc1ccc(C(C)=NNc2ccc([N+](=O)[O-])cc2S(=O)(=O)Nc2ccccc2C(=O)O)c(OC)c1	1%	-6%[11.6 µM]	x	-29%	u	45µM*
O=c1c(O)c(-c2ccccc2O)oc2cc(O)cc(O)c12	x	x	x	4%[60.1 µM]	x	x
CCOC(=O)c1c(NC(=O)c2cc(=O)c3c(C)cc(C)cc3o2)sc2c1CCC2	12%	x	-1%	15%	x	-17%
O=C(O)c1ccc2c(=O)n3c(nc2c1)/C(=C/c1cccc(Cl)c1Cl)CCCC3	7%	-5%	11%	-6%	-73*	-10%
COc1ccc(NC(=O)/C(Cl)=C(/Cl)S(=O)(=O)Cc2ccc(C)cc2)cn1	u	50µM*	-1%	-6%	-7	14µM*
CCCC[C@@H]1C[C@H]1[C@@H](NC(=O)c1ccccc1)c1ccccc1C(F)(F)F	7%	-8%	-4%	-4%	6	-9%
CC(=O)COc1ccc2c(c1C)O/C(=C\c1ccco1)C2=O	u	-10%	45µM*	u	-12	22µM*
Cc1cccc(-n2nc3c(c2NC(=O)CCCl)CSC3)c1	-12%	-2%	-2%	-3%	-14	1%
COc1cc(C(CCN2CCCC2)c2c(OC)cc(OC)c3ccc(=O)oc23)cc(OC)c1OC (centres undefined)	26%	6%	-28%	10%	-2	-14%
Cc1ccc(CNC(=O)c2c[nH]n3c(=O)c(Cc4ccc(F)cc4Cl)c(C)nc23)cc1	u	x	50µM*	u	x	71µM*
Cc1cc(C)c2sc(N3CCN(C(=O)C4CC4)CC3)nc2c1	11%	x	-7%	-9%[60.1 µM]	x	0%
